In PubChem BioAssay AID1159580 (chemical genetic matrix, 2015):
In all, about 5,500 compounds went through this assay and about 2,000 (36%) were called active. Another 18% or so got no clear call; they are omitted. No stated cut-off is given here; in the data, active means normalized growth mostly below about 0.91 (no sharp cut-off); inconclusive means no clear call, values can overlap the other calls; inactive means mostly above about 0.92. This is one part of the list.

Assay: chemical genetic growth profiling, strain panel (AID 1159580);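 further: tested at 20 µM; growth read once vehicle control cultures reached saturation at 30 °C; 1 = growth at the plate median or of vehicle wells; lower values mean less growth of the strain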
Details: S. cerevisiae deletion strains, growth OD

Measured: normalized growth

CCOC(=O)c1c(C)cc(O)cc1O
inactive: locus YJR066W, strain TOR1, active compounds read low 0.853 | locus YKL009W, strain mrt4, active compounds read low 0.924 | locus YKL160W, strain elf1, active compounds read low 0.911 | locus YKR026C, strain gcn3, active compounds read low 0.929 | locus YKR091W, strain srl3, active compounds read low 0.942 | locus YLL001W, strain dnm1, active compounds read low 0.919 | locus YLL026W, active compounds read low 0.935 | locus YLR027C, strain aat2, active compounds read low 0.93 | locus YLR058C, strain SHM2, active compounds read low 0.906 | locus YLR102C, strain apc9, active compounds read low 0.941 | locus YLR113W, strain HOG1, active compounds read low 0.925 | locus YLR221C, strain rsa3, active compounds read low 0.931 | locus YLR262C, strain YPT6 (second series), active compounds read low 0.857 | locus YLR268W, strain sec22, active compounds read low 0.964 | locus YLR320W, strain mms22, active compounds read low 0.916 | locus YLR342W, strain FKS1, active compounds read low 0.941 | locus YLR357W, strain rsc2, active compounds read low 0.909 | locus YLR384C, strain iki3, active compounds read low 0.937 | locus YML120C, strain ndi1, active compounds read low 0.926 | locus YMR058W, strain fet3, active compounds read low 0.914 | locus YMR125W, strain sto1, active compounds read low 0.907 | locus YMR129W, active compounds read low 0.949 | locus YMR205C, strain PFK2, active compounds read low 0.91 | locus YMR231W, strain pep5, active compounds read low 0.984 | locus YMR307W, strain GAS1, active compounds read low 1.06 | locus YNL067W, strain RPL9B, active compounds read low 0.899 | locus YNL071W, strain lat1, active compounds read low 0.926 | locus YNL128W, strain TEP1, active compounds read low 0.933 | locus YNL153C, strain GIM3, active compounds read low 0.9 | locus YNL183C, strain NPR1, active compounds read low 0.869 | locus YNL209W, strain ssb2, active compounds read low 0.97 | locus YNL298W, strain CLA4, active compounds read low 0.953 | locus YNL322C, strain KRE1 (second series), active compounds read low 0.935 | locus YNR049C, strain mso1, active compounds read low 0.92 | locus YNR052C, strain pop2, active compounds read low 0.949 | locus YOL006C, strain TOP1, active compounds read low 0.578 | locus YOL012C, strain htz1 1.06 | locus YOR061W, strain CKA2, active compounds read low 0.957 | locus YOR070C, strain gyp1, active compounds read low 0.951 | locus YOR080W, strain dia2, active compounds read low 0.942 | locus YOR083W, strain WHI5, active compounds read low 0.89 | locus YOR136W, strain idh2, active compounds read low 0.928 | locus YOR184W, strain ser1, active compounds read low 0.915 | locus YOR231W, strain MKK1, active compounds read low 0.905 | locus YOR290C, strain snf2, active compounds read low 0.88 | locus YPL051W, strain arl3, active compounds read low 0.956 | locus YPL055C, strain LGE1, active compounds read low 0.922 | locus YPL106C, strain sse1, active compounds read low 0.88 | locus YPL240C, strain hsp82, active compounds read low 0.952 | locus YPL256C, strain CLN2, active compounds read low 0.839
active: locus YKL068W, active compounds read low 0.928 | locus YKL085W, strain MDH1 (second series), active compounds read low 0.912 | locus YKL085W, strain MDH1, active compounds read low 0.912 | locus YKR001C, strain vps1, active compounds read low 0.732 | locus YLL041C, strain sdh2, active compounds read low 0.917 | locus YLR039C, strain RIC1, active compounds read low 0.604 | locus YLR258W, strain gsy2, active compounds read low 0.906 | locus YLR262C, strain YPT6, active compounds read low 0.556 | locus YLR330W, strain CHS5, active compounds read low 0.876 | locus YLR370C, strain arc18, active compounds read low 0.895 | locus YLR371W, strain rom2, active compounds read low 0.767 | locus YLR418C, strain cdc73, active compounds read low 0.758 | locus YML016C, strain PPZ1, active compounds read low 0.888 | locus YML032C, strain rad52, active compounds read low 0.897 | locus YML124C, strain tub3, active compounds read low 0.911 | locus YMR078C, strain ctf18, active compounds read low 0.881 | locus YMR223W, strain ubp8, active compounds read low 0.898 | locus YNL233W, strain BNI4, active compounds read low 0.788 | locus YNL248C, strain rpa49, active compounds read low 0.872 | locus YNL250W, strain rad50, active compounds read low 0.862 | locus YNL271C, strain bni1, active compounds read low 0.906 | locus YNL307C, strain MCK1, active compounds read low 0.846 | locus YOL147C, strain pex11, active compounds read low 0.912 | locus YOR001W, strain rrp6, active compounds read low 0.89 | locus YOR069W, strain VPS5, active compounds read low 0.924 | locus YOR106W, strain vam3, active compounds read low 0.855 | locus YOR144C, strain elg1, active compounds read low 0.913 | locus YOR265W, strain rbl2, active compounds read low 0.913 | locus YOR270C, strain vph1, active compounds read low 0.721 | locus YOR316C, strain cot1, active compounds read low 0.917 | locus YPL078C, strain atp4, active compounds read low 0.887 | locus YPR119W, strain clb2, active compounds read low 0.904 | locus YPR141C, strain kar3, active compounds read low 0.901 | locus YPR163C, strain tif3, active compounds read low 0.908 | locus YPR167C, strain met16, active compounds read low 0.891 | strain wtn01, active compounds read low 0.892
